Experimental findings from PubChem BioAssay (NCATS) are described below.

Results filed as inconclusive are left out. A call without a number means that no potency is given here. The source made the active and inactive calls. The call rests on the fitted dose curve; in most records, active means well fitted cell-killing curve with a large enough effect; inconclusive means small, poorly fitted or top-dose-only effect; inactive means no such curve, though single readings can be large or run the other way.
Potency means the concentration at half of the fitted maximal effect.

The nature of this test: qHTS of pediatric cancer cell lines to identify multiple opportunities for drug repurposing: Primary screen for NB-EBc1 cells (AID 1347095). To be noted: NB-EBc1 neuroblastoma viability, CellTiter-Glo luminescence, 48 h; series mostly up to 46 µM. From the text:
Drug repurposing or repositioning has been offered as a strategy for drug development in oncology programs. This approach has special potential for childhood cancers and other rare or orphan diseases, where the expected return on new drug development has been a disincentive to pharmaceuticals. […] In this project we exploit the poly-pharmacology of drugs to discover new indications via phenotypic screening of a panel of 19 well-characterized cell lines derived from solid tumors seen in children and adolescents. The goal is to identify approved drugs with previously unrecognized anticancer properties that has the potential to reveal new mechanisms and biological processes involved in carcinogenesis or drug resistance. We employed a titration-based paradigm (quantitative high-throughput screening or qHTS), where all compounds were tested at multiple concentrations for their effect on cell viability. Concentration-response curves (CRCs) were derived directly from the primary screen, and both potency and efficacy values were used to identify compounds with robust bioactivity profiles. We screened the NIH Chemical Genomics Center (NCGC) Pharmaceutical Collection (NPC) and Mechanism Interrogation Plate (MIPE) small molecule collections of approved and investigational compounds against these cell lines; and measured metabolically active cells after 48 hours of compound treatment as a proxy for cell viability. […] Assay Submitter: Nathalia J. Martinez, National Center for Advancing Translational Sciences, National Institutes of Health, Rockville, MD, USA; email: natalia.martinez@nih.gov Shen, M et al. Quantitative high-throughput phenotypic screening of pediatric cancer cell lines identifies multiple opportunities for drug repurposing. Oncotarget 2017 Dec 19;9(4):4758-4772. PMID 29435139.
The cells were obtained from University of North Carolina (UNC), Pediatric Preclinical Testing Program (PPT), and Coriell Institute (CI). qHTS cell viability assay: Cells were assayed in growth media at a density of 500-1,000 cells/well. Five microliters of cells were dispensed into 1,536-well, white, solid-bottom, TC-treated plates (Greiner Bio One) using a multidrop dispenser and incubated at 37 degrees C, 5% CO2, under a humidified atmosphere for 5 hours. Twenty-three nanoliters of compounds and controls (neutral control DMSO or positive control bortezomib at final concentration of 2.3 µM) were subsequently transferred by Kalypsys pintool. For primary screens, the MIPE collection was tested at 11-point dilutions (final concentrations range from 0.78 nM to 46 µM) and the NPC collection at 8-point dilutions (final concentrations range from 0.59 nM to 46 µM). Compounds tested in follow-up screens were assayed at 11-point dilutions. Cells were incubated for 48 hours, followed by addition of 3 µL of CellTiter-Glo (Promega). After a 15 min incubation at room temperature, samples were analyzed for luminescence intensity using a ViewLux High-throughput CCD imager equipped with clear filters.
As for `CCCCC(O)/C=C(C)/C=C/C=C/C(=O)N1CCCC1=O` (stereo not given), the Potency entry is “inactive”.

Take `Cc1cccc(C)c1NC(=O)c1cc(S(N)(=O)=O)c(Cl)cc1O`: the Potency result was “inactive”.

On to `CC1CCCCN1CCCOC(=O)c1ccc(OC2CCCCC2)cc1` (stereo not given), for which the Potency result is “inactive”.

As to `C[C@@H](O[C@H]1OCCN(Cc2n[nH]c(=O)[nH]2)[C@H]1c1ccc(F)cc1)c1cc(C(F)(F)F)cc(C(F)(F)F)c1`, the Potency was 18.8 µM (active).

With `CCCCC/C=C\C/C=C\CCCCCCCC(=O)NC(C)c1ccccc1` (stereo not given), the Potency result is “inactive”.

Consider `CC(NN)c1ccccc1` (stereo not given), for which the Potency result was “inactive”.

In the case of `CCCCOC(=O)CCCCCCCCC(=O)OCCCC`, the Potency entry was “inactive”.

For `Cc1c(F)cc2c(=O)c(C(=O)O)cn3c2c1CCC3C` (stereo not given), the Potency result was “inactive”.

On to `OC1(c2ccc(Cl)cc2)CCNCC1`, for which the Potency entry was “inactive”.

Turning to `COC(=O)/C=C\C(=O)OC`, the Potency entry is “inactive”.

In the case of `N#CSCC(=O)O`, the Potency result was “inactive”.

`O=C(O)Cc1ccccc1Oc1ccc(Cl)cc1Cl`: the Potency entry is “inactive”.

With `CC(=O)O[C@@H]1CC2C3CCc4cc(OC(=O)c5ccccc5)ccc4C3CCC2(C)[C@H]1OC(C)=O` (stereo not given in full), the Potency entry was “inactive”.

Consider `Cc1cc(=O)oc2cc(O[C@@H]3SC[C@@H](O)[C@H](O)[C@H]3O)ccc12`, for which the Potency result was “inactive”.

For the molecule `COc1cc(NS(=O)(=O)c2ccc(N)cc2)nc(C)n1`, the Potency result was “inactive”.

Consider `Cc1cnc(NS(=O)(=O)c2ccc(N)cc2)nc1`, for which the Potency result was “inactive”.

`O=C1OC2(c3ccccc31)c1cc(I)c(O)c(I)c1Oc1c2cc(I)c(O)c1I`: the Potency entry was “inactive”.

`COc1cc(S(N)(=O)=O)cc(C(=O)O)c1OC`: the Potency result was “inactive”.

Take `CCN(CC)CC(=O)OCC(=O)[C@@]1(O)CC[C@H]2[C@@H]3CCC4=CC(=O)CC[C@]4(C)[C@H]3[C@@H](O)C[C@@]21C`: the Potency entry was “inactive”.

In the case of `CCCCC(CC)CNC(=O)CC(C)OC(=O)CCC(=O)O` (stereo not given), the Potency entry is “inactive”.

Take `O=C(OCC(COC(=O)c1cccnc1)(COC(=O)c1cccnc1)COC(=O)c1cccnc1)c1cccnc1`: the Potency entry was “inactive”.

`O=C(CCOCCOCCOCCOCCC(=O)Nc1c(I)cc(I)c(C(=O)O)c1I)Nc1c(I)cc(I)c(C(=O)O)c1I`: the Potency entry is “inactive”.

Turning to `CN1CCC(Nc2ncc3ncnc(Nc4ccc(F)c(Cl)c4)c3n2)CC1`, the Potency result was “inactive”.

Turning to `O=C1CC[C@H](C(=O)N2CCCCC2)N1`, the Potency entry was “inactive”.

As for `CCCC(=O)Nc1ccc(O)c(C(C)=O)c1`, the Potency result is “inactive”.

Regarding `CCOc1ncc(F)c(=O)[nH]1`, the Potency result was “inactive”.

Regarding `CC(C)NCCCC1(C(N)=O)c2ccccc2-c2ccccc21`, the Potency result was “inactive”.

As for `CC(C)=CCC/C(C)=C/CC/C(C)=C/CCC(=O)OC/C=C(\C)CCC=C(C)C`, the Potency entry is “inactive”.

For the molecule `C[C@H]1C[C@H]2[C@@H]3CCC4=CC(=O)C=C[C@]4(C)[C@H]3C(=O)C[C@]2(C)[C@@]1(O)C(=O)CO`, the Potency result is “inactive”.

As for `CCOC(=O)c1ccc(NC(=O)CN2CCCCC2)cc1`, the Potency entry was “inactive”.

As to `CCOC(=O)Oc1ccc(CCNC(=O)[C@H](CCSC)NC(C)=O)cc1OC(=O)OCC`, the Potency result is “inactive”.

For `N#Cc1cc(NC(=O)C(=O)O)c(Cl)c(NC(=O)C(=O)O)c1`, the Potency result is “inactive”.

On to `COc1c(C)c2c(c(O)c1C/C=C(\C)CCC(=O)OCCN1CCOCC1)C(=O)OC2`, for which the Potency is 0.188 µM (active).

As to `O=C(O)c1ccccc1S`, the Potency entry was “inactive”.

As for `CN1CCC(N(Cc2cccs2)c2ccccc2)CC1`, the Potency entry was “inactive”.

On to `Fc1ccc(C(c2ccc(F)cc2)N2CCNCC2)cc1`, for which the Potency result was “inactive”.

As for `COc1ccc(OC(=O)N(CC(=O)O)Cc2ccc(OCCc3nc(-c4ccccc4)oc3C)cc2)cc1`, the Potency entry is “inactive”.

As for `CCOC(=O)c1ccc(OCCN2C[C@H](O)[C@@H](O)[C@H](O)[C@H]2CO)cc1`, the Potency result is “inactive”.

Take `O=C(O)Cn1c(=O)n(Cc2ccc(Br)cc2F)c(=O)c2ccc(Cl)cc21`: the Potency result is “inactive”.

As to `O=C1Nc2ccccc2C1(c1ccc(O)cc1)c1ccc(O)cc1`, the Potency result is “inactive”.
